# Laboratory results as given in PubChem BioAssay (NCATS).
# Calls of active or inactive are those of the source. How the calls were made is not given here.
# Tested on: HIV-1 nucleocapsid protein NCp7 (binding to TG oligonucleotide)
# Assay: HIV Nucleocapsid (AID 346);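 further: potency is for inhibitors that block NC binding and lower polarization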
# Details: HIV-1 NC / fluorescein-TGTGTGTG probe, fluorescence polarization
# Procedure, shortened: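 Fluorescence polarization readout: labelled TG4xF oligo (10 nM) with 100 nM nucleocapsid protein, high-salt (250mM NaCl) Hepes pH 7.5 buffer containing zinc and fresh reducing agents. Compounds added by pin tool; incubation 1 hr, room temperature.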
# Potency means the concentration at half of the fitted maximal effect.
row,SMILES,Potency
1,O=C(Oc1ccccc1)N1CCC[C@@]2(CCN(c3ccccn3)C2)C1,> 20 µM (inactive)
2,O=S(=O)(c1ccccc1)N1CCC2(CCCN(Cc3cc(C(F)(F)F)cc(C(F)(F)F)c3)C2)CC1,> 20 µM (inactive)
3,O=c1c(-c2cccc(F)c2)nc2cncnc2n1-c1ccccc1,> 20 µM (inactive)
4,COCCn1c(=O)c(-c2cc(F)cc(F)c2)nc2cnc(Nc3cccc(OC)c3)nc21,3.99 µM (active)
5,COc1cccc(-c2ccc3ncnc(N4CCN(C)CC4)c3c2)c1,> 20 µM (inactive)
6,COc1ccc(Oc2ncc3nc(-c4cc(F)cc(F)c4)c(=O)n(CCC#N)c3n2)cc1,> 20 µM (inactive)
7,CS(=O)(=O)Nc1cccc(-c2cncnc2NCc2cccnc2)c1,> 20 µM (inactive)
8,Cc1nc2cncnc2n(Cc2ccc(F)cc2)c1=O,> 20 µM (inactive)
9,COc1ccc(NC(=O)N2CCCC3(CCN(C(=O)c4csnn4)CC3)C2)cc1,> 20 µM (inactive)
10,Cn1c(=O)c(-c2cccc(C#N)c2)nc2cnc(Oc3ccccc3)nc21,> 20 µM (inactive)
11,CN(C)C(=O)c1ccc(-c2cncnc2Nc2ccc(F)cc2)cc1,> 20 µM (inactive)
12,CN(C)C(=O)c1ccc(-c2cncnc2NCc2cccnc2)cc1,> 20 µM (inactive)
13,O=c1cnc2cnc(Oc3ccccc3)nc2n1Cc1cccs1,> 20 µM (inactive)
14,COc1ccc(C(=O)N2CCC[C@@]3(CCN(Cc4ccc(C#N)cc4)C3)C2)cc1,> 20 µM (inactive)
15,COc1ccc(C(=O)N2CCC3(CC2)CN(Cc2ccc(C#N)cc2)C3)cc1,> 20 µM (inactive)
16,CN(C)c1ccc(-c2nccc(NCc3cccs3)n2)cc1,> 20 µM (inactive)
17,O=c1c(-c2cc(F)cc(F)c2)nc2cnc(N3CCOCC3)nc2n1CCc1ccccc1,> 20 µM (inactive)
18,CC(C)CN1CCC2(CC1)CCN(C(=O)c1csnn1)CC2,> 20 µM (inactive)
19,CC(C)NC(=O)N1CC[C@@]2(CCCN(C(=O)c3cccc(F)c3)C2)C1,> 20 µM (inactive)
20,Cc1nc2cnc(N3CCNCC3)nc2n(Cc2ccc(F)cc2)c1=O,> 4 µM (inactive)

row,SMILES,Potency
1,CN(C)C(=O)c1ccc(-c2nc(NCc3ccccc3)c3ccccc3n2)cc1,> 20 µM (inactive)
2,CCNc1ncc2nc(-c3cn(C)c4ccccc34)c(=O)n(Cc3ccc(F)cc3)c2n1,> 20 µM (inactive)
3,COc1ccc(Oc2ncc3nc(-c4ccc(Cl)cc4)c(=O)n(C)c3n2)cc1,> 20 µM (inactive)
4,CC(C)NC(=O)N1CC2(CCN(S(=O)(=O)c3ccccc3)CC2)C1,> 20 µM (inactive)
5,COc1ccccc1CN1CCC2(CCNCC2)CC1,> 20 µM (inactive)
6,COCCn1c(=O)c(-c2ccccc2)nc2cnc(Nc3ccccc3)nc21,> 20 µM (inactive)
7,O=C(c1cccc(F)c1)N1CCC2(CCCN(c3ccccn3)C2)CC1,> 20 µM (inactive)
8,O=C(c1cc(C(F)(F)F)cc(C(F)(F)F)c1)N1CCC2(CCCN(c3ccccc3)C2)CC1,> 20 µM (inactive)
9,COc1ccc(-c2nc3cnc(Oc4ccccc4)nc3n(CCC#N)c2=O)cc1,16.7 µM (inactive)
10,N#CCCn1c(=O)c(-c2cccc(C#N)c2)nc2cnc(Oc3cccc(Cl)c3)nc21,> 20 µM (inactive)
11,CN(C)C(=O)c1ccc(-c2nc(N3CCOCC3)c3ccccc3n2)cc1,> 20 µM (inactive)
12,COc1ccc(-n2c(=O)c(-c3cn(C)c4ccccc34)nc3cnc(N4CCOCC4)nc32)cc1,> 20 µM (inactive)
13,Cc1cccc(CNc2ccnc(-c3ccccc3CN(C)C)n2)c1,> 20 µM (inactive)
14,Cn1cc(-c2nc3cnc(N4CCOCC4)nc3n(CCC#N)c2=O)c2ccccc21,> 4 µM (inactive)
15,CC(C)CN1CC2(CCN(C(=O)c3csnn3)CC2)C1,> 20 µM (inactive)
16,O=c1c(-c2ccc(F)cc2)nc2cncnc2n1-c1ccccc1,> 20 µM (inactive)
17,N#Cc1cccc(-c2nc3cnc(N4CCOCC4)nc3n(C3CC3)c2=O)c1,> 20 µM (inactive)
18,O=C(c1csnn1)N1CCC2(CCN(Cc3nccs3)CC2)CC1,> 20 µM (inactive)
19,O=C(c1ccco1)N1CCC[C@@]2(CCN(Cc3nccs3)C2)C1,> 20 µM (inactive)
